# According to PubChem BioAssay AID1159580 (chemical genetic matrix, 2015):
# Several values for one entry are separate records, joined by “and”; a condition that tells them apart may be missing. Equal entries are not always repeated. Out of some 5,500 compounds screened, about 2,000 (36%) were called active. About 18% were inconclusive and are not listed. This is one part of the list. Values without a mark were called inactive. No stated cut-off is given here; in the data, active means normalized growth mostly below about 0.91 (no sharp cut-off); inconclusive means no clear call, values can overlap the other calls; inactive means mostly above about 0.92.
# Assay: chemical genetic growth profiling, strain panel (AID 1159580);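 further: tested at 20 µM; growth read once vehicle control cultures reached saturation at 30 °C; 1 = growth at the plate median or of vehicle wells; lower values mean less growth of the strain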
# Conditions: S. cerevisiae deletion strains, growth OD
compound,measurement,setting,value
CN[C@@H]1C(O)[C@@H](O[C@@H]2[C@@H](O)[C@H](O[C@H]3OC(CN)=CC[C@H]3N)[C@@H](N)C[C@H]2N)OC[C@]1(C)O (some centres undefined),normalized growth,"locus YAL013W, strain DEP1, hits give low values",1.02
same,normalized growth,"locus YAL021C, strain ccr4, hits give low values",1.01
same,normalized growth,"locus YAL026C, strain drs2, hits give low values",0.99
same,normalized growth,"locus YAL030W, strain snc1, hits give low values",1.01
same,normalized growth,"locus YBL061C, strain skt5, hits give low values",1.01
same,normalized growth,"locus YBR009C, strain hhf1, hits give low values",0.968
same,normalized growth,"locus YBR021W, strain FUR4, hits give low values",1.02
same,normalized growth,"locus YBR023C, strain chs3, hits give low values",1.01
same,normalized growth,"locus YBR171W, strain sec66, hits give low values",1.02
same,normalized growth,"locus YBR229C, strain ROT2, hits give low values",1.02
same,normalized growth,"locus YBR231C, strain swc5, hits give low values",1.02
same,normalized growth,"locus YBR279W, strain paf1, hits give low values",1
same,normalized growth,"locus YCL011C, strain gbp2, hits give low values",1
same,normalized growth,"locus YCL016C, strain dcc1, hits give low values",0.997
same,normalized growth,"locus YCL029C, strain bik1, hits give low values",0.997
same,normalized growth,"locus YCL061C, strain MRC1, hits give low values",1.03
same,normalized growth,"locus YCL069W, strain vba3, hits give low values",1.01
same,normalized growth,"locus YCR088W, strain abp1, hits give low values",1.01
same,normalized growth,"locus YDL005C, strain med2, hits give low values",1.01
same,normalized growth,"locus YDL035C, strain GPR1, hits give low values",1.02
same,normalized growth,"locus YDL040C, strain nat1, hits give low values",1.01
same,normalized growth,"locus YDL074C, strain BRE1, hits give low values",1.08
same,normalized growth,"locus YDL101C, strain DUN1, hits give low values",1.04
same,normalized growth,"locus YDL134C, strain PPH21, hits give low values",1.02
same,normalized growth,"locus YDL185W, strain tfp1, hits give low values",1
same,normalized growth,"locus YDL192W, strain arf1, hits give low values",0.995
same,normalized growth,"locus YDR001C, strain nth1, hits give low values",1.02
same,normalized growth,"locus YDR069C, strain doa4, hits give low values",1.02
same,normalized growth,"locus YDR101C, strain arx1, hits give low values",0.987
same,normalized growth,"locus YDR137W, strain rgp1, hits give low values",0.998
same,normalized growth,"locus YDR150W, strain NUM1, hits give low values",1.02
same,normalized growth,"locus YDR159W, strain sac3, hits give low values",0.989
same,normalized growth,"locus YDR162C, strain NBP2, hits give low values",1.03
same,normalized growth,"locus YDR195W, strain ref2",1.03
same,normalized growth,"locus YDR297W, strain sur2, hits give low values",1.02
same,normalized growth,"locus YDR334W, strain swr1, hits give low values",1.02
same,normalized growth,"locus YDR335W, strain msn5, hits give low values",1.01
same,normalized growth,"locus YDR388W, hits give low values",0.985
same,normalized growth,"locus YDR392W, strain spt3, hits give low values",0.959
same,normalized growth,"locus YDR502C, strain sam2, hits give low values",1.01
same,normalized growth,"locus YEL003W, strain gim4, hits give low values",1.01
same,normalized growth,"locus YEL037C, strain rad23, hits give low values",1.02
same,normalized growth,"locus YEL061C, strain CIN8 (second series), hits give low values",1.02
same,normalized growth,"locus YEL061C, strain CIN8, hits give low values",1.07
same,normalized growth,"locus YER015W, strain faa2, hits give low values",1.02
same,normalized growth,"locus YER016W, strain bim1, hits give low values",0.979
same,normalized growth,"locus YER110C, hits give low values",0.96
same,normalized growth,"locus YER111C, strain swi4, hits give low values",1.02
same,normalized growth,"locus YER155C, strain BEM2 (second series), hits give low values",0.996
same,normalized growth,"locus YER155C, strain BEM2, hits give low values",1
same,normalized growth,"locus YER167W, strain BCK2, hits give low values",1.02
same,normalized growth,"locus YFR010W, strain ubp6, hits give low values",1.03
same,normalized growth,"locus YGL078C, strain dbp3, hits give low values",0.985
same,normalized growth,"locus YGL086W, strain mad1, hits give low values",0.994
same,normalized growth,"locus YGL167C, strain pmr1, hits give low values",1.02
same,normalized growth,"locus YGL173C, strain kem1, hits give low values",1.02
same,normalized growth,"locus YGL227W, strain vid30, hits give low values",1.02
same,normalized growth,"locus YGL240W, strain doc1, hits give low values",1.03
same,normalized growth,"locus YGL248W, strain PDE1, hits give low values",1.03
same,normalized growth,"locus YGL253W, strain hxk2, hits give low values",1
same,normalized growth,"locus YGR078C, strain PAC10, hits give low values",1.03
same,normalized growth,"locus YGR135W, strain pre9, hits give low values",1.01
same,normalized growth,"locus YGR229C, strain SMI1, hits give low values",1.05
same,normalized growth,"locus YGR252W, strain gcn5, hits give low values",0.651 (active)
same,normalized growth,"locus YHR013C, strain ard1, hits give low values",1.01
same,normalized growth,"locus YHR027C, strain rpn1, hits give low values",1
same,normalized growth,"locus YHR030C, strain SLT2, hits give low values",1 and 0.98
same,normalized growth,"locus YHR079C, strain IRE1 (second series), hits give low values",1
same,normalized growth,"locus YHR079C, strain IRE1, hits give low values",0.95
same,normalized growth,"locus YHR129C, strain ARP1, hits give low values",1.02
same,normalized growth,"locus YHR142W, strain chs7, hits give low values",1.02
same,normalized growth,"locus YHR200W, strain rpn10, hits give low values",1
same,normalized growth,"locus YIL066C, strain RNR3, hits give low values",1.02
same,normalized growth,"locus YIL073C, strain SPO22, hits give low values",1.03
same,normalized growth,"locus YIL125W, strain kgd1, hits give low values",1.01
same,normalized growth,"locus YIR030C, strain dcg1, hits give low values",0.995
same,normalized growth,"locus YJL092W, strain hpr5, hits give low values",1.02
same,normalized growth,"locus YJL095W, strain BCK1 (second series), hits give low values",1.01
same,normalized growth,"locus YJL095W, strain BCK1, hits give low values",1.06 and 0.978
same,normalized growth,"locus YJL115W, strain asf1, hits give low values",1.02
same,normalized growth,"locus YJL129C, strain trk1, hits give low values",1.02
same,normalized growth,"locus YJL134W, strain LCB3, hits give low values",1.02
same,normalized growth,"locus YJL154C, strain vps35, hits give low values",1.01
same,normalized growth,"locus YJL164C, strain tpk1, hits give low values",1.01
same,normalized growth,"locus YJL166W, strain qcr8, hits give low values",1.03
same,normalized growth,"locus YJL168C, strain set2, hits give low values",0.997
same,normalized growth,"locus YJL187C, strain SWE1 (second series), hits give low values",1.03
same,normalized growth,"locus YJR043C, strain POL32, hits give low values",1.2 [resistant] (active)
same,normalized growth,"locus YJR066W, strain TOR1, hits give low values",0.96
